Measured values from PubChem BioAssay AID485284 (NMMLSC, 2010).
Potency and affinity values are given separately.

Assay: inhibitors of CD8+ T cell–vesicle binding, dose response, mouse 2C CD8+ T cells, flow cytometry (AID 485284);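 further: drosophila derived vesicles carrying Ld MHC with QL9 peptide plus B7-1 and ICAM-1; vesicle binding seen as anti-B7-1 PE fluorescence on CD8 gated cells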
Details: 2C mouse CD8+ T cell-exosome binding; at 45 µM (top of the series)

Question: For `O=C(NCC1CCCCC1)c1ccc(Cl)c(S(=O)(=O)N2CCOCC2)c1`, which binding remaining, % of control is on record?
Answer: 111%

Question: For `O=C(Nc1ncc([N+](=O)[O-])s1)c1cccs1`, which binding remaining, % of control is on record?
Answer: 56.8%

Question: Which binding remaining, % of control does the source give for `CCN1CCN(c2ccc(S(=O)(=O)N3CCOCC3)cc2NC(=O)/C=C/c2ccc(C)cc2)CC1` here?
Answer: 98.1%

Question: With `Cc1c(NS(=O)(=O)CC23CCC(CC2=O)C3(C)C)c(=O)n(-c2ccccc2)n1C` (centres undefined) as the compound, how does the binding remaining, % of control read?
Answer: 21%

Question: For `O=C(NC1CCCCCC1)C1CCN(S(=O)(=O)c2ccccc2)CC1`, which binding remaining, % of control is on record?
Answer: 137%

Question: With `O=C(CCC(=O)N1CCOCC1)NCc1cccc(C(F)(F)F)c1` as the compound, how does the binding remaining, % of control read?
Answer: 64.2%

Question: With `CCCOc1ccc(C2=CC(=O)C[C@H](c3ccc(OC)cc3)C2)cc1` as the compound, how does the binding remaining, % of control read?
Answer: 143%

Question: Which binding remaining, % of control does the source give for `NC(=O)CCS(=O)(=O)CCN1CCN(S(=O)(=O)c2ccc3c(c2)CCC3)CC1` here?
Answer: 170%

Question: For `O=C1CC(c2nc3ccccc3[nH]2)CN1Cc1ccccc1` (centres undefined), which binding remaining, % of control is on record?
Answer: 207%

Question: Which binding remaining, % of control does the source give for `Cc1ccc(C)c(-n2c3nc(=O)[nH]c(=O)c-3cc3cc([N+](=O)[O-])ccc32)c1` here?
Answer: 133%

Question: For `COc1cc(CNCc2cccnc2)ccc1OCC(=O)NC1CCCCC1`, which binding remaining, % of control is on record?
Answer: 128%

Question: With `Cc1cccc(C(=O)OCC(=O)NN2C(=O)NC3(CCC(C)CC3)C2=O)c1O` (centres undefined) as the compound, how does the binding remaining, % of control read?
Answer: 209%

Question: With `CCC1(c2ccccc2)NC(=O)N(CC(=O)Nc2cc(Cl)ccc2N2CCN(C)CC2)C1=O` (centres undefined) as the compound, how does the binding remaining, % of control read?
Answer: 124%

Question: Which binding remaining, % of control does the source give for `O=C(NCc1ccccc1C(F)(F)F)C1CCC(=O)N(CCCc2ccccc2)C1` (centres undefined) here?
Answer: 90.8%

Question: For `O=C(Nn1cnc2ccccc2c1=O)C1CCCCC1`, which binding remaining, % of control is on record?
Answer: 106%

Question: For `COc1ccc(NC(=O)CC2C(=O)N(Cc3ccccc3)C(=S)N2CCN2CCOCC2)cc1` (centres undefined), which binding remaining, % of control is on record?
Answer: 106%

Question: Which binding remaining, % of control does the source give for `COc1ccccc1NC(=O)Cn1cnc2sc(C)c(S(=O)(=O)N3CCCCC3)c2c1=O` here?
Answer: 115%

Question: With `CC(Sc1nc2ccccc2[nH]1)C(=O)NC1CCCCC1C` (centres undefined) as the compound, how does the binding remaining, % of control read?
Answer: 87.9%

Question: Which binding remaining, % of control does the source give for `COc1ccc(-c2cc(CNS(=O)(=O)c3ccc(NC(C)=O)cc3)on2)cc1` here?
Answer: 101%

Question: Which binding remaining, % of control does the source give for `Cc1cccc(Nc2nc(-c3ccccn3)cs2)n1` here?
Answer: 69.7%

Question: Which binding remaining, % of control does the source give for `Cn1c(=O)c2cc(S(=O)(=O)NCCC(=O)NC3CCCCCC3)ccc2n(C)c1=O` here?
Answer: 83.7%

Question: With `COc1ccc(S(=O)(=O)N2CCCC2C(=O)Nc2ccc(C(C)=O)cc2)cc1` (centres undefined) as the compound, how does the binding remaining, % of control read?
Answer: 91.8%

Question: With `O=C(Cc1c(Cl)cccc1Cl)Nc1cccc(S(=O)(=O)N2CCOCC2)c1` as the compound, how does the binding remaining, % of control read?
Answer: 112%

Question: With `COc1ccc([C@H]2CC(=O)C=C(c3cccc(Cl)c3)C2)cc1` as the compound, how does the binding remaining, % of control read?
Answer: 141%

Question: With `CCCCOc1ccc(C(=O)NCC(=O)N2CCN(C(=O)c3ccco3)CC2)cc1` as the compound, how does the binding remaining, % of control read?
Answer: 23.6%

Question: With `COc1ccc(NS(=O)(=O)c2cc(NC(=O)C3CC3)ccc2N2CCCCC2)cc1` as the compound, how does the binding remaining, % of control read?
Answer: 49.3%

Question: Which binding remaining, % of control does the source give for `c1ccc(COc2ccc(OCCN3CCCCC3)cc2)cc1` here?
Answer: 112%

Question: For `O=C1CCCc2sccc2N1`, which binding remaining, % of control is on record?
Answer: 106%

Question: With `CC(C)[C@H]1C(=O)Nc2ccccc2N1C(=O)N[C@@H](Cc1ccccc1)C(=O)N[C@@H](Cc1ccccc1)C(=O)O` as the compound, how does the binding remaining, % of control read?
Answer: 168%

Question: For `Cc1ccc(S(=O)(=O)N2CCN(C(=O)CNC(=O)c3ccc(Cl)cc3)CC2)cc1`, which binding remaining, % of control is on record?
Answer: 219%

Question: With `Cc1ccc(NC(=O)CN2C(=O)N/C(=C/c3ccc(C)s3)C2=O)cc1` as the compound, how does the binding remaining, % of control read?
Answer: 46%

Question: For `Cc1ccc2c(Cl)cc(Cl)c(OCC(=O)OCC(=O)Nc3ccc(C#N)cc3)c2n1`, which binding remaining, % of control is on record?
Answer: 141%

Question: With `CN(C)S(=O)(=O)c1cccc(-n2sc3ccccc3c2=O)c1` as the compound, how does the binding remaining, % of control read?
Answer: 73.9%

Question: With `Cc1ccccc1CS(=O)(=O)CCC(=O)N1CCN(c2ccc(N3CCOCC3)nn2)CC1` as the compound, how does the binding remaining, % of control read?
Answer: 40.8%
